In publication PMC7862700, “An all-to-all approach to the identification of sequence-specific readers for epigenetic DNA modifications on cytosine”:

Experiments:
Experiment in all cases: DAPPL (digital affinity profiling via proximity ligation, sequencing); 10 mM Tris-HCl pH 7.5, 50 mM NaCl, 1 mM DTT, 4% glycerol, room temperature, 30 min; GST-TFs on glutathione beads, 16-mer random dsDNA library, 0.1% formaldehyde crosslink after washing; high values mean tight binding
FLI1 = biological target: T1, FLI1 (Homo sapiens, UniProt Q01543 1-452); settings: protein: recombinant; tags: N-terminal GST; dsDNA, one strand shown
T1 sequence: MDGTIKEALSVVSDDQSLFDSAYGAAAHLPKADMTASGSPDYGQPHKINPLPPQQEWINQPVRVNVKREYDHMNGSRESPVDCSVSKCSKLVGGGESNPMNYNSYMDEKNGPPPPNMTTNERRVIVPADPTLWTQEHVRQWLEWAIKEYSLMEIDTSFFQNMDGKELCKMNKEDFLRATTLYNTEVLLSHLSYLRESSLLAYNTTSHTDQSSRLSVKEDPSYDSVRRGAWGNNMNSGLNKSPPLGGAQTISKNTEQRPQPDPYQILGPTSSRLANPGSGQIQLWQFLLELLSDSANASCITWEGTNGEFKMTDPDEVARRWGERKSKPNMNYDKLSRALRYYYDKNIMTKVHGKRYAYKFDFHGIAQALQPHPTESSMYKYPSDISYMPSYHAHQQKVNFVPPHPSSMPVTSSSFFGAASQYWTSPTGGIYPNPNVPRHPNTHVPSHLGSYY
Method in brief: (§1)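 Sequencing on an Illumina NextSeq500 followed washing, crosslinking with 0.1% formaldehyde, proximity ligation (BsaI/T4 ligase, 1 h, 37 °C) and PCR amplification of pools that had been incubated for 30 min at room temperature with 200 nmole of a random double-stranded 16-mer DNA library in Tris/NaCl/DTT/glycerol buffer. Each pool held DNA-barcoded human transcription factors, expressed in yeast as GST fusions and captured on glutathione beads, plus a tag-only sample. Binding signal is a hexamer's read frequency for a factor divided by its frequency in the tag-only sample.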

ELK1 = biological target: T2, ELK1 (Homo sapiens, UniProt P19419 1-428); settings: protein: recombinant; tags: N-terminal GST; dsDNA, one strand shown
T2 sequence: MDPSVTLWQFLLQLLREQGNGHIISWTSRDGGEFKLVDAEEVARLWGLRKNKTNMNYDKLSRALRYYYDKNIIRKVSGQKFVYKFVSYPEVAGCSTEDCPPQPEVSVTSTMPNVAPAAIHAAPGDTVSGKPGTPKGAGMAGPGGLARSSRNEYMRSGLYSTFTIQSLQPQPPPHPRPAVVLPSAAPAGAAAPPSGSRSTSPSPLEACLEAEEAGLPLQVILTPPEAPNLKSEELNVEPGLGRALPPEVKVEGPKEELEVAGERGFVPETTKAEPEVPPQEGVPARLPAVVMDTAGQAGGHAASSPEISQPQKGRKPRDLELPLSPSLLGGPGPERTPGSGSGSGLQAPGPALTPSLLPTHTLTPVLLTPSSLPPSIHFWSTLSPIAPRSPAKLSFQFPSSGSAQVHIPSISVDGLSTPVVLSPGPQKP
Method in brief: as §1

GABPA = biological target: T3, GABPA (Homo sapiens, UniProt Q06546 1-454); settings: protein: recombinant; tags: N-terminal GST; dsDNA, one strand shown
T3 sequence: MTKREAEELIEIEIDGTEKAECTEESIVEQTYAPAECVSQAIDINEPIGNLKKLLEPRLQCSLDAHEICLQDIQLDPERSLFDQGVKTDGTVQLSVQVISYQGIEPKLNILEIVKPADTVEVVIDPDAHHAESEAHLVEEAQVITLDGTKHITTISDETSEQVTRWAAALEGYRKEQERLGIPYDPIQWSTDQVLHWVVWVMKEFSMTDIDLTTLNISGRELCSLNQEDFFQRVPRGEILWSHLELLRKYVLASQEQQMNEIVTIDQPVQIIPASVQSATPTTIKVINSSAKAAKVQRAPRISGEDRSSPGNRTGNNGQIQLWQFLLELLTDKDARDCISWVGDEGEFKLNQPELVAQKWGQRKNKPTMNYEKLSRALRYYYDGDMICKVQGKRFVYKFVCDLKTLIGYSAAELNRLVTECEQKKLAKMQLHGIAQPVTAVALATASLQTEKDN
Method in brief: as §1

ERG = biological target: T4, ERG (Homo sapiens, UniProt P11308 1-479); settings: protein: recombinant; tags: N-terminal GST; dsDNA, one strand shown
T4 sequence: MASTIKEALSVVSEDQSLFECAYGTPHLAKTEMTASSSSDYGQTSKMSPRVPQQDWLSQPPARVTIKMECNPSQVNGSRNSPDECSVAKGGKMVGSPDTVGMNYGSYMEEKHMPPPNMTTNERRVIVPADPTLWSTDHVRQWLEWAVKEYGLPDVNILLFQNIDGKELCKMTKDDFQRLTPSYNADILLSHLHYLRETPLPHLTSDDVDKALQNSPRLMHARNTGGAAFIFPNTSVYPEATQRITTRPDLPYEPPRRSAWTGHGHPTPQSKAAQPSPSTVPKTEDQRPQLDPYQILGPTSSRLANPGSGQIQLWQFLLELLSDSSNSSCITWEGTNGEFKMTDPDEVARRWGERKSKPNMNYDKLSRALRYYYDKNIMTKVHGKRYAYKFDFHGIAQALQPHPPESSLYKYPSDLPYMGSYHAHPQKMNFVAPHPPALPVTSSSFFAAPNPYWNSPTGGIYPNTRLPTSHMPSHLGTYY
Method in brief: as §1

ELF1 = ELF1 (Homo sapiens, UniProt P32519 1-619); settings: protein: recombinant; tags: N-terminal GST; dsDNA, one strand shown
Sequence of ELF1 (P32519 whole entry): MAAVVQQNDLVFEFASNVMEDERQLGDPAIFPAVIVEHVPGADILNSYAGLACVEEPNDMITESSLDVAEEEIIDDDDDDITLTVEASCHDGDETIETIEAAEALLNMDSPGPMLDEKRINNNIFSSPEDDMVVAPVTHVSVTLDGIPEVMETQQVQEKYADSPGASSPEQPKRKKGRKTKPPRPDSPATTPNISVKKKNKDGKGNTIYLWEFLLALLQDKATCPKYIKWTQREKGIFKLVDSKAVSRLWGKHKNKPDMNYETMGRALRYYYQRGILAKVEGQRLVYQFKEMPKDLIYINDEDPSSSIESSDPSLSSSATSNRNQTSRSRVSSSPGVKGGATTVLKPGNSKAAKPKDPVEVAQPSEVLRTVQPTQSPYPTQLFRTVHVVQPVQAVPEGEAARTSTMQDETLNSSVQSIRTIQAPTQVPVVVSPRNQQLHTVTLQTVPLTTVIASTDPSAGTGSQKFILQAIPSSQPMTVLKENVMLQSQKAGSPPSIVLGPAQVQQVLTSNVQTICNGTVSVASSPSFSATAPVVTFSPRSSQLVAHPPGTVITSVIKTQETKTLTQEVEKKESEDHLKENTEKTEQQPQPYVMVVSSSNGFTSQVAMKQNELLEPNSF
Method in brief: as §1

EHF = biological target: T5, EHF (Homo sapiens, UniProt Q9NZC4 1-300); settings: protein: recombinant; tags: N-terminal GST; dsDNA, one strand shown
T5 sequence: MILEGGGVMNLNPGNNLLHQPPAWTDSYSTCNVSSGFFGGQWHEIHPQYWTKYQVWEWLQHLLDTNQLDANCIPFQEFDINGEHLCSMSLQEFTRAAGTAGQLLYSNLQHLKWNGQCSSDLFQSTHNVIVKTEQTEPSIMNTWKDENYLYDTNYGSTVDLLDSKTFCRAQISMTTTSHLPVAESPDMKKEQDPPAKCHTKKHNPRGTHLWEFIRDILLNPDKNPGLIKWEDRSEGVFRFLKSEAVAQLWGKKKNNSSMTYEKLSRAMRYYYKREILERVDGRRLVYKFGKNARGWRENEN
Method in brief: as §1

SPI1 = SPI1 (Homo sapiens, UniProt P17947 1-270); settings: protein: recombinant; tags: N-terminal GST; dsDNA, one strand shown
Method in brief: as §1

SPIB = SPIB (Homo sapiens, UniProt Q01892 1-262); settings: protein: recombinant; tags: N-terminal GST; dsDNA, one strand shown
Sequence of SPIB (Q01892 whole entry): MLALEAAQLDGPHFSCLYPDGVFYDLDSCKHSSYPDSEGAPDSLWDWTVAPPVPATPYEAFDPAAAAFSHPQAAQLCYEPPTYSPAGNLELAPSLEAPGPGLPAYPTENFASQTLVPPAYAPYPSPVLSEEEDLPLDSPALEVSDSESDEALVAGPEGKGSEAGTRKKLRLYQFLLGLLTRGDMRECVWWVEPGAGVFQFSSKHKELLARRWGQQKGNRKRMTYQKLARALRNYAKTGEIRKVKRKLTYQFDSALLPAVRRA
Method in brief: as §1

ELK3 = biological target: T6, ELK3 (Homo sapiens, UniProt P41970 1-407); settings: protein: recombinant; tags: N-terminal GST; dsDNA, one strand shown
T6 sequence: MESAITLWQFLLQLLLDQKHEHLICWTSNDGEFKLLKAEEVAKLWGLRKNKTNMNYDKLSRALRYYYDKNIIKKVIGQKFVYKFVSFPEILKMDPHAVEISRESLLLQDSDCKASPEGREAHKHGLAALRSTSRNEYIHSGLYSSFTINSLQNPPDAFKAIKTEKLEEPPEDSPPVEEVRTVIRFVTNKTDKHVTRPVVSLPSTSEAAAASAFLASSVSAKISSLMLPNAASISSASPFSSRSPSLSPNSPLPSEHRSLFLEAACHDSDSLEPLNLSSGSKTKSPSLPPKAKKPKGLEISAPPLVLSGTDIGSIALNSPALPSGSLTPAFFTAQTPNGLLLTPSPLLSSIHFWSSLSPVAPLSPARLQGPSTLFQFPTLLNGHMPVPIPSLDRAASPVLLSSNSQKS
Method in brief: as §1

FEV = biological target: T7, FEV (Homo sapiens, UniProt Q99581 1-238); settings: protein: recombinant; tags: N-terminal GST; dsDNA, one strand shown
T7 sequence: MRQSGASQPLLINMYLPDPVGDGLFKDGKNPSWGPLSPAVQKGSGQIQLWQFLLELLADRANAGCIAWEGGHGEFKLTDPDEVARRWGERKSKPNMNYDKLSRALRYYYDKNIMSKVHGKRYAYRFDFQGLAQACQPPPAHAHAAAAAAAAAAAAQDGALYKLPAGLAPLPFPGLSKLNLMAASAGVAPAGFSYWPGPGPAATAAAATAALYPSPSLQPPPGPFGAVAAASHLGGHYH
Method in brief: as §1

ETV5 = ETV5 (Homo sapiens, UniProt P41161 1-510); settings: protein: recombinant; tags: N-terminal GST; dsDNA, one strand shown
Sequence of ETV5 (P41161 whole entry): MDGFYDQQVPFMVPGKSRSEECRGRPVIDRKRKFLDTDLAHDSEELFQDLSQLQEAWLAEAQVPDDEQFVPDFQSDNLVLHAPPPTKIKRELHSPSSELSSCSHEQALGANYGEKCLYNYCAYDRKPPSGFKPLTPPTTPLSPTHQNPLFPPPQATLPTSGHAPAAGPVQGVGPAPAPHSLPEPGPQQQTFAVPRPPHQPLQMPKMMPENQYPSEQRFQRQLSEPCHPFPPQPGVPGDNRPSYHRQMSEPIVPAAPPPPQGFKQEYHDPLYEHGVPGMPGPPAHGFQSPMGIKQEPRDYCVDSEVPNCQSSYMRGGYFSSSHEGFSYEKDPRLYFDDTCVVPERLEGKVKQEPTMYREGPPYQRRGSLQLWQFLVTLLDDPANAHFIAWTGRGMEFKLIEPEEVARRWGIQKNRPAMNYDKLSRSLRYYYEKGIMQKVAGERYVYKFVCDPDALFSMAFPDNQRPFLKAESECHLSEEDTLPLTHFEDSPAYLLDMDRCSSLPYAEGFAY
Method in brief: as §1

HSF1 = HSF1 (Homo sapiens, UniProt Q00613 1-529); settings: protein: recombinant; tags: N-terminal GST; chain copies: 3; dsDNA, one strand shown
Sequence of HSF1 (Q00613 whole entry): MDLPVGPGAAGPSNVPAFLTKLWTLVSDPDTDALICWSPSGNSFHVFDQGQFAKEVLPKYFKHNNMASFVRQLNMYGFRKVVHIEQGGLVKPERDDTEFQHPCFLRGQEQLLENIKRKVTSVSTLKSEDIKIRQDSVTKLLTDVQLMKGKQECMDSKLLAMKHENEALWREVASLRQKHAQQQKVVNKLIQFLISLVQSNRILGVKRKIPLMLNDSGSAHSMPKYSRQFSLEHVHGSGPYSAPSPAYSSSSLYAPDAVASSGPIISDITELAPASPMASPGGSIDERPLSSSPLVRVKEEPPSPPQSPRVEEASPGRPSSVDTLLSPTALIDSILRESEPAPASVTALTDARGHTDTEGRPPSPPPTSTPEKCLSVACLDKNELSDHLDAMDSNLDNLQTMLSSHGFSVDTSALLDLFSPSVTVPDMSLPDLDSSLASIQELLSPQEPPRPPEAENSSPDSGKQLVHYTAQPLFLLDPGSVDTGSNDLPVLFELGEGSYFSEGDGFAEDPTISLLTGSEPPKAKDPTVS
Method in brief: as §1

SPIC = biological target: T8, SPIC (Homo sapiens, UniProt Q8N5J4 1-248); settings: protein: recombinant; tags: N-terminal GST; dsDNA, one strand shown
T8 sequence: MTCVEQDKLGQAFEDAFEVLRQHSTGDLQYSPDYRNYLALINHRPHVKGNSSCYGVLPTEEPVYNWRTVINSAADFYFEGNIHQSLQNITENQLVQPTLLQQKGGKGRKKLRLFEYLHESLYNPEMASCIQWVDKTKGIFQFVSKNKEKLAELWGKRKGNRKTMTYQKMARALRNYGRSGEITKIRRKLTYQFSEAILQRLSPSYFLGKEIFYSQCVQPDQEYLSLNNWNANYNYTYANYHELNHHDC
Method in brief: as §1

ELF4 = ELF4 (Homo sapiens, UniProt Q99607 1-663); settings: protein: recombinant; tags: N-terminal GST; dsDNA, one strand shown
Sequence of ELF4 (Q99607 whole entry): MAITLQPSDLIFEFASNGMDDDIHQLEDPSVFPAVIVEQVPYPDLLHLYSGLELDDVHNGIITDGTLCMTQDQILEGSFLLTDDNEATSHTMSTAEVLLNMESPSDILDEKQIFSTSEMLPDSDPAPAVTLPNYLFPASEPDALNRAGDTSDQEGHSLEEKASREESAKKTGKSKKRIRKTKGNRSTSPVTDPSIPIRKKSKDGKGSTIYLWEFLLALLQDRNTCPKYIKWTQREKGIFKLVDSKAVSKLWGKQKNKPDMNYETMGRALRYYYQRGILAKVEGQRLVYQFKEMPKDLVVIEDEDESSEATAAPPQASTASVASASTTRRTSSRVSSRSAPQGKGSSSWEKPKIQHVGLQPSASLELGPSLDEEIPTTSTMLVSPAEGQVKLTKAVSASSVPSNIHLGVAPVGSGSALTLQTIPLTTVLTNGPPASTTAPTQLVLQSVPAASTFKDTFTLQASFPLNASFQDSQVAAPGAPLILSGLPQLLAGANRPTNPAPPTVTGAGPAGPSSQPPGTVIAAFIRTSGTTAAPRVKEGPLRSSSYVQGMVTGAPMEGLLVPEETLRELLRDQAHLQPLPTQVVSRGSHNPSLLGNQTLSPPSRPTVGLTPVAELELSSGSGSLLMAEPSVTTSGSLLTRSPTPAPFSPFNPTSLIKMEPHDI
Method in brief: as §1

ELK4 = biological target: T9, ELK4 (Homo sapiens, UniProt P28324-2 1-405); settings: protein: recombinant; tags: N-terminal GST; dsDNA, one strand shown
T9 sequence: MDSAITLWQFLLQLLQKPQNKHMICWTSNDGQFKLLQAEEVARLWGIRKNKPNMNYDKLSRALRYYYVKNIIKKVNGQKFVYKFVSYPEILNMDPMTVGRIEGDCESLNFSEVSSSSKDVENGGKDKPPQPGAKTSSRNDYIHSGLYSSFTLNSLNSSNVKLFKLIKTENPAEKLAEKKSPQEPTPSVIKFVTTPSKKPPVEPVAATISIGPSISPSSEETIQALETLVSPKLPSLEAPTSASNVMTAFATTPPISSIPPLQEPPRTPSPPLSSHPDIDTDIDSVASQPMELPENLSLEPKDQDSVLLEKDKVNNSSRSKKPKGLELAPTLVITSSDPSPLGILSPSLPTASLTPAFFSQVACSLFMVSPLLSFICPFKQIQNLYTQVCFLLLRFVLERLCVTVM
Method in brief: as §1

ETV2 = biological target: T10, ETV2 (Homo sapiens, UniProt O00321 1-342); settings: protein: recombinant; tags: N-terminal GST; dsDNA, one strand shown
T10 sequence: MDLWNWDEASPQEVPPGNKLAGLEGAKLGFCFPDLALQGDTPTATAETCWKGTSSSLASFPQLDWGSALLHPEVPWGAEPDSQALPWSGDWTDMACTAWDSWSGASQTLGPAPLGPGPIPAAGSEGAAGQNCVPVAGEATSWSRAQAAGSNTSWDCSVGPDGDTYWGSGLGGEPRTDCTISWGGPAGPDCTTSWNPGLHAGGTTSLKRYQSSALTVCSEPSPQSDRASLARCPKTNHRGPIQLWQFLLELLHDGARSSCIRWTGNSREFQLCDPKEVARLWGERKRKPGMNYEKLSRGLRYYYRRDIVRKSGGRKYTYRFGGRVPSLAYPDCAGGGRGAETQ
Method in brief: as §1

ELF3 = biological target: T11, ELF3 (Homo sapiens, UniProt P78545 1-371); settings: protein: recombinant; tags: N-terminal GST; dsDNA, one strand shown
T11 sequence: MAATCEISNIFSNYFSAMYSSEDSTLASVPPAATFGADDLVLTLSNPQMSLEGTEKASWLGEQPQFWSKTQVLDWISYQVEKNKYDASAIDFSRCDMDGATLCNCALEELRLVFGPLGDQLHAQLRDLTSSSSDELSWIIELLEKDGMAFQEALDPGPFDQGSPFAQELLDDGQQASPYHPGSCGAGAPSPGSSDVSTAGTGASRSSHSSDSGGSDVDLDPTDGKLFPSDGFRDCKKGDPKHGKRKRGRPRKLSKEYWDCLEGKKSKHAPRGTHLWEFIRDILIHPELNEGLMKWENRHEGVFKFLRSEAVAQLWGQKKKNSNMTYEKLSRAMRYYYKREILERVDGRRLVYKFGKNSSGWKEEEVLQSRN
Method in brief: as §1

CRX = CRX (Homo sapiens, UniProt O43186 1-299); settings: protein: recombinant; tags: N-terminal GST; dsDNA, one strand shown
Sequence of CRX (O43186 whole entry): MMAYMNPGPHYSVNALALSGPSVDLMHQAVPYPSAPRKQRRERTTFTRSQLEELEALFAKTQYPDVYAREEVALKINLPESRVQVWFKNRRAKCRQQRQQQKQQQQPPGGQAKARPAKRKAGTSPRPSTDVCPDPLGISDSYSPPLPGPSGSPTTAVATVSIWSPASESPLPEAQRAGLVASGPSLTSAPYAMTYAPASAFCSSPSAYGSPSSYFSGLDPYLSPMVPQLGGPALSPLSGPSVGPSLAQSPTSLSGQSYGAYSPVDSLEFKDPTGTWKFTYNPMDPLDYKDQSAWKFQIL
Method in brief: as §1

ETV1 = ETV1 (Homo sapiens, UniProt P50549 1-477); settings: protein: recombinant; tags: N-terminal GST; dsDNA, one strand shown
Sequence of ETV1 (P50549 whole entry): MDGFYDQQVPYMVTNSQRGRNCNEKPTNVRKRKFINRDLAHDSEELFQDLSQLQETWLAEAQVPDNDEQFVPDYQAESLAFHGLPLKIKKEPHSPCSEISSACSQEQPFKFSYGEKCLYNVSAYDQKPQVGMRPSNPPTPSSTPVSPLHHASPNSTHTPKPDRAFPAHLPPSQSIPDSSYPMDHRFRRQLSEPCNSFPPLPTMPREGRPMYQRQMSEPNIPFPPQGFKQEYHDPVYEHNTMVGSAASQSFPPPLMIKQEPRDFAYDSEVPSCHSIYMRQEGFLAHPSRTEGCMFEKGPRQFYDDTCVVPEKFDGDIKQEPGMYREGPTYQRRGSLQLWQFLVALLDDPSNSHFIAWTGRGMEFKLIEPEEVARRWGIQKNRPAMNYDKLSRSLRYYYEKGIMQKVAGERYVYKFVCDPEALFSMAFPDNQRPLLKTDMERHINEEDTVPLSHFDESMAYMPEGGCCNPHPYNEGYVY
Method in brief: as §1

TTATCT
binding signal (FLI1): 1.37 fold enrichment (6-mer frequency, TF over GST control) | binding signal (ELK1): 1.2 fold enrichment (6-mer frequency, TF over GST control) | binding signal (GABPA): 1.41 fold enrichment (6-mer frequency, TF over GST control) | binding signal (ERG): 1.15 fold enrichment (6-mer frequency, TF over GST control) | binding signal (ELF1): 1.31 fold enrichment (6-mer frequency, TF over GST control) | binding signal (EHF): 1.3 fold enrichment (6-mer frequency, TF over GST control) | binding signal (SPI1): 1.31 fold enrichment (6-mer frequency, TF over GST control) | binding signal (SPIB): 1.34 fold enrichment (6-mer frequency, TF over GST control) | binding signal (ELK3): 1.36 fold enrichment (6-mer frequency, TF over GST control) | binding signal (FEV): 1.24 fold enrichment (6-mer frequency, TF over GST control) | binding signal (ETV5): 1.27 fold enrichment (6-mer frequency, TF over GST control) | binding signal (HSF1): 2.24 fold enrichment (6-mer frequency, TF over GST control) | binding signal (SPIC): 1.25 fold enrichment (6-mer frequency, TF over GST control) | binding signal (ELF4): 1.25 fold enrichment (6-mer frequency, TF over GST control) | binding signal (ELK4): 1.45 fold enrichment (6-mer frequency, TF over GST control) | binding signal (ETV2): 1.2 fold enrichment (6-mer frequency, TF over GST control) | binding signal (ELF3): 1.13 fold enrichment (6-mer frequency, TF over GST control) | binding signal (CRX): 3.25 fold enrichment (6-mer frequency, TF over GST control) | binding signal (ETV1): 1.29 fold enrichment (6-mer frequency, TF over GST control)
